Molecules are shown by their SMILES. Results filed as inconclusive are left out. Values without a mark were called inactive. The source made the active and inactive calls. The call rests on the fitted dose curve; in most records, active means well fitted curve in the direction sought with a large enough effect; inconclusive means small, poorly fitted or top-dose-only effect, or another doubt; inactive means no such curve, though single readings can be large; an effect the other way counts as inactive or inconclusive.

The nature of assay [1]: Quantitative High-Throughput drug screen in 47 multiple myeloma cell lines against the NCATS MIPE library collection: Delta47_JCRB cell viability assay (AID 1918925; further: nearly all actives have a fitted effect of over 45% in size). The essentials:
(§1)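 CellTiter-Glo luminescence (ATP) after 48 h compound exposure, 37C/5% CO2; 500 cells/well; MIPE 4.0 approved/investigational drugs pinned in; DMSO = 100%, media only = 0% viability.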

Assay [2] is described as follows: Quantitative High-Throughput drug screen in 47 multiple myeloma cell lines against the NCATS MIPE library collection: EJM_DSMZ cell viability assay (AID 1918926; further: nearly all actives have a fitted effect of over 30% in size). The essentials: as §1
Assay [3] can be described thus: Quantitative High-Throughput drug screen in 47 multiple myeloma cell lines against the NCATS MIPE library collection: AMO1_DSMZ cell viability assay (AID 1918927; further: nearly all actives have a fitted effect of over 30% in size). The essentials: as §1
Assay [4] in a line: Quantitative High-Throughput drug screen in 47 multiple myeloma cell lines against the NCATS MIPE library collection: ARP1_JJKsccF8 cell viability assay (AID 1918928; further: nearly all actives have a fitted effect of over 40% in size). In short, it runs like this: (§2)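 Myeloma cells, 500 per well, were exposed to MIPE 4.0 drugs by pin transfer for 48 h at 37 °C, 5% CO2. Viability was read as ATP luminescence with CellTiter-Glo, normalised to DMSO-only (100%) and medium-only (0%) wells.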

A short description of assay [5]: Quantitative High-Throughput drug screen in 47 multiple myeloma cell lines against the NCATS MIPE library collection: Karpas620_DSMZ cell viability assay (AID 1918959). Further: nearly all actives have a fitted effect of over 30% in size. The essentials:
(§3)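 Inhibition of cell viability is measured here. Each line was plated at 500 cells per well, treated with MIPE 4.0 drugs, kept 48 hours at 37C, then assayed for ATP content by CellTiter-Glo luminescence.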

Assay [6] can be described thus: Quantitative High-Throughput drug screen in 47 multiple myeloma cell lines against the NCATS MIPE library collection: KMM1_JCRB cell viability assay (AID 1918960). Further: nearly all actives have a fitted effect of over 30% in size. The essentials: as §2
The nature of assay [7]: Quantitative High-Throughput drug screen in 47 multiple myeloma cell lines against the NCATS MIPE library collection: KHM11_PLB cell viability assay (AID 1918962). Further: nearly all actives have a fitted effect of over 35% in size. In short, it runs like this:
as §3

Assay [8] can be described thus: Quantitative High-Throughput drug screen in 47 multiple myeloma cell lines against the NCATS MIPE library collection: JIM3_ECACC cell viability assay (AID 1918963; further: nearly all actives have a fitted effect of over 35% in size). In short, it runs like this:
as §3

Assay [9] in a line: Quantitative High-Throughput drug screen in 47 multiple myeloma cell lines against the NCATS MIPE library collection: JIM1_ECACC cell viability assay (AID 1918964). In short, it runs like this: as §1
Assay [10] in a line: Quantitative High-Throughput drug screen in 47 multiple myeloma cell lines against the NCATS MIPE library collection: INA6_PLB cell viability assay (AID 1918965; further: nearly all actives have a fitted effect of over 55% in size). In short, it runs like this:
(§4)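 qHTS of the MIPE 4.0 collection: 500 myeloma cells/well, 48 h drug exposure at 37C in 5% CO2, then CellTiter-Glo for 5 min at room temperature before luminescence reading.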

Assay [11] is described as follows: Quantitative High-Throughput drug screen in 47 multiple myeloma cell lines against the NCATS MIPE library collection: JJN3_DSMZ cell viability assay (AID 1918966; further: nearly all actives have a fitted effect of over 50% in size). In short, it runs like this:
as §1

Assay [12] is described as follows: Quantitative High-Throughput drug screen in 47 multiple myeloma cell lines against the NCATS MIPE library collection: H1112_PLB cell viability assay (AID 1918967; further: nearly all actives have a fitted effect of over 30% in size). The essentials: as §1
Assay [13] is described as follows: Quantitative High-Throughput drug screen in 47 multiple myeloma cell lines against the NCATS MIPE library collection: KMS27_JCRB cell viability assay (AID 1918970). Further: nearly all actives have a fitted effect of over 30% in size. In short, it runs like this: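 KMS27_JCRB myeloma cells, 500 per well, exposed 48 h at 37 C, 5% CO2 to MIPE 4.0 compounds. Viability from ATP by CellTiter-Glo luminescence, normalized to DMSO (100%) and medium-only (0%) wells.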

A short description of assay [14]: Quantitative High-Throughput drug screen in 47 multiple myeloma cell lines against the NCATS MIPE library collection: KMS12BM_JCRB cell viability assay (AID 1918971). Further: nearly all actives have a fitted effect of over 35% in size. The essentials:
as §3

The nature of assay [15]: Quantitative High-Throughput drug screen in 47 multiple myeloma cell lines against the NCATS MIPE library collection: KMS20_JCRB cell viability assay (AID 1918973). Further: nearly all actives have a fitted effect of over 45% in size. In short, it runs like this:
as §1

A short description of assay [16]: Quantitative High-Throughput drug screen in 47 multiple myeloma cell lines against the NCATS MIPE library collection: Karpas25_ECACC cell viability assay (AID 1918968; further: nearly all actives have a fitted effect of over 35% in size). The essentials: as §1
A short description of assay [17]: Quantitative High-Throughput drug screen in 47 multiple myeloma cell lines against the NCATS MIPE library collection: KMS12PE_JCRB cell viability assay (AID 1918972). Further: nearly all actives have a fitted effect of over 30% in size. In short, it runs like this:
as §4

Assay [18] is described as follows: Quantitative High-Throughput drug screen in 47 multiple myeloma cell lines against the NCATS MIPE library collection: ARD_JJKsccE7 cell viability assay (AID 1918929). The essentials:
as §1

The nature of assay [19]: Quantitative High-Throughput drug screen in 47 multiple myeloma cell lines against the NCATS MIPE library collection: Karpas417_ECACC cell viability assay (AID 1918961). The note with it: Karpas417 myeloma viability, CellTiter-Glo ATP luminescence, 48 h; viability (% of DMSO): at 45.8 µM (top of the series). The essentials: as §4
Assay [20] can be described thus: Quantitative High-Throughput drug screen in 47 multiple myeloma cell lines against the NCATS MIPE library collection: KMS21BM_JCRB cell viability assay (AID 1918974). The following applies: ATP luminescence, 48 h; viability: at 45.8 µM (top of the series) unless noted. The essentials:
as §1
Potency means the concentration at half of the fitted maximal effect.

As to `COc1cc2c(Oc3ccc(-c4cnc(Nc5ccc(F)cc5)n(C)c4=O)cc3F)ccnc2cc1OCCCN1CCOCC1`, the Potency is 0.935 µM (active) in assay [1]; 18.7 µM (active) in [2]; 2.35 µM (active) in assay [3]; 8.33 µM (active) in [4]; 2.96 µM (active) in assay [5]; 1.87 µM (active) in assay [6]. In addition, the Potency was 8.33 µM (active) in assay [7]; 5.9 µM (active) in assay [8]; 1.18 µM (active) in assay [9]; 14.8 µM (active) in assay [10]; 11.8 µM (active) in [11]; 14.8 µM (active) in [12]. The Potency is 1.18 µM (active) in [13], 20.9 µM (active) in assay [14] and 2.96 µM (active) in [15].
Take `CC1(C)CCC(c2ccc(Cl)cc2)=C(CN2CCN(c3ccc(C(=O)NS(=O)(=O)c4ccc(N[C@H](CCN5CCOCC5)CSc5ccccc5)c(S(=O)(=O)C(F)(F)F)c4)cc3)CC2)C1`: the Potency in assay [1] is 7.43 µM (active); in [2], 8.33 µM (active); in assay [3] it was 3.72 µM (active); in [4], 13.2 µM (active); in assay [5] it was 0.0187 µM (active); in assay [6] it was 1.87 µM (active). The Potency was 6.62 µM (active) in assay [7]; 5.9 µM (active) in assay [10]; 9.35 µM (active) in assay [11]; 0.0833 µM (active) in [12]; 0.833 µM (active) in [16]; 0.332 µM (active) in [14]. Also, in assay [17], the Potency is 0.0105 µM (active).
Consider `C[C@@H]1COC(Nc2ccc3ncnc(Nc4ccc(OCc5nccs5)c(Cl)c4)c3c2)=N1`, for which the Potency was 2.64 µM (active) in [1]; 1.05 µM (active) in assay [2]; 4.69 µM (active) in assay [3]; 4.18 µM (active) in [18]; 14.8 µM (active) in [5]; 10.5 µM (active) in assay [6]. Moreover, the Potency in assay [8] is 2.35 µM (active); in assay [9], 13.2 µM (active); in [10] it was 4.69 µM (active); in assay [11], 20.9 µM (active); in assay [12], 1.32 µM (active); in assay [16], 2.64 µM (active). Also, the values for the Potency in assay [14] and in [17] were 14.8 µM (active) and 16.6 µM (active), respectively.
On to `Nc1ccccc1NC(=O)c1ccc(CNC(=O)OCc2cccnc2)cc1`, for which the Potency in [1] is 0.372 µM (active); in assay [2] it was 3.72 µM (active); in assay [3] it was 0.833 µM (active); in assay [4], 1.32 µM (active); in [5] it was 2.64 µM (active); in assay [6], 0.418 µM (active). Further, the Potency was 0.469 µM (active) in [19]; 2.96 µM (active) in [8]; 1.48 µM (active) in assay [9]; 0.418 µM (active) in assay [10]; 2.35 µM (active) in [12]; 0.833 µM (active) in assay [16]. Further, the Potency is 0.526 µM (active) in assay [13]; 1.32 µM (active) in [14]; 0.743 µM (active) in assay [17]; 0.526 µM (active) in assay [15]; 0.469 µM (active) in assay [20].
Take `COC(=O)c1ccc2c(C(=Nc3ccc(N(C)C(=O)CN4CCN(C)CC4)cc3)c3ccccc3)c(O)[nH]c2c1`: the Potency was 6.62 µM (active) in assay [1]; 3.72 µM (active) in assay [2]; 4.69 µM (active) in assay [3]; 23.5 µM (active) in assay [4]; 1.66 µM (active) in assay [6]; 0.187 µM (active) in [19]. The Potency in [8] was 6.62 µM (active); in assay [9], 0.0469 µM (active); in [10], 8.33 µM (active); in assay [11], 2.35 µM (active); in assay [14], 16.6 µM (active); in assay [17], 0.526 µM (active). Further, the results for the Potency in assay [15] and in assay [20] were 2.64 µM (active) and 0.0526 µM (active), respectively.
Turning to `COc1cccc2c(NCc3ccccc3)nc(-n3c(N)nc4ccccc43)nc12`, the Potency in assay [1] is 2.96 µM (active); in assay [2], 6.62 µM (active); in assay [3], 1.05 µM (active); in [4] it was 7.43 µM (active); in assay [5], 1.48 µM (active); in assay [6], 1.66 µM (active). In addition, the Potency in assay [7] is 3.32 µM (active); in assay [8] it was 2.96 µM (active); in [9] it was 1.87 µM (active); in [10] it was 3.72 µM (active); in assay [11], 6.62 µM (active); in assay [12], 7.43 µM (active). Besides, the Potency in assay [16] was 2.64 µM (active); in assay [13] it was 1.05 µM (active); in assay [14] it was 9.35 µM (active); in [17], 2.35 µM (active); in assay [15], 2.96 µM (active).
Turning to `COc1ccc(CC2SC(=O)NC2=O)cc1C(=O)NCc1ccc(C(F)(F)F)cc1` (centres undefined), the Potency result in assay [1], in assay [2], in assay [3], in [4], in assay [7] and in assay [8] was “inactive” in each case. For the same molecule, the Potency entry in [11], in assay [12], in assay [13] and in assay [14] was “inactive” in each case. Besides, the Potency in assay [16] was 5.9 µM (active).
Regarding `CNC(=O)c1ccc(N2C(=S)N(c3cnc(C#N)c(C(F)(F)F)c3)C(=O)C23CCC3)cc1F`, the Potency in [1] is 0.743 µM (active); in [2] it was 0.166 µM (active); in assay [3] it was 0.332 µM (active); in assay [5], 2.35 µM (active); in [6], 2.09 µM (active); in assay [19], 1.05 µM (active). Further, the Potency is 2.09 µM (active) in [7]; 2.96 µM (active) in assay [8]; 1.87 µM (active) in assay [9]; 2.09 µM (active) in assay [10]; 3.32 µM (active) in [11]; 0.833 µM (active) in assay [12]. Further, the Potency was 0.743 µM (active) in [16]; 4.69 µM (active) in [13]; 13.2 µM (active) in assay [14]; 2.96 µM (active) in assay [17]; 2.35 µM (active) in assay [15].
As for `COc1ccc(-c2cc3c(C)nc(N)nc3n(C3CCC(OCCO)CC3)c2=O)cn1` (centres undefined), the Potency is 0.0118 µM (active) in [1]; 0.132 µM (active) in assay [2]; 0.0418 µM (active) in assay [3]; 0.0209 µM (active) in assay [4]; 0.132 µM (active) in assay [5]; 0.0235 µM (active) in [6]. Moreover, the Potency in [7] was 0.0296 µM (active); in assay [8] it was 0.0662 µM (active); in [9] it was 0.0074 µM (active); in [10], 0.148 µM (active); in assay [11], 0.0833 µM (active); in assay [12] it was 0.662 µM (active). Moreover, the Potency in assay [16] was 0.0264 µM (active); in [13] it was 0.0264 µM (active); in assay [14], 0.059 µM (active); in assay [15], 0.0264 µM (active).
For the molecule `C=CC(=O)Nc1cc2c(Nc3ccc(F)c(Cl)c3)ncnc2cc1OCCCN1CCOCC1`, the Potency in assay [1] was 2.96 µM (active); in [2] it was 7.43 µM (active); in [4], 5.9 µM (active); in [10] it was 0.833 µM (active); in assay [11] it was 16.6 µM (active); in assay [12], 4.69 µM (active). The Potency was 2.64 µM (active) in assay [16], 14.8 µM (active) in assay [14] and 0.526 µM (active) in [15]. The Potency entry in assay [7] is “inactive”.
